Compound activity as filed in PubChem BioAssay.
PNC inhibitor: perinucleolar compartment assembly inhibition. PC3M PTB-GFP, PNC prevalence imaging, 16 h; hits give low values. AID 2417. 3.1% of 140,000 active. activity change (PNC), negative = inhibition, % at 10 µM;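 active means readout at or below -70, meaning at least 70% loss of cells showing the perinucleolar compartment, a nuclear body marking cancer cells; inconclusive means readout between -30 and a set limit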
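Compounds are pinned in duplicate onto adhered PC3M cells stably expressing GFP-tagged PTB and incubated 16 h at 37 C. Cells are then fixed, nuclei stained with Hoechst, and PNC-positive cells counted.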
HPGD block: inhibitors of human 15-hydroxyprostaglandin dehydrogenase (HPGD); 4.3% of 150,000 active; AID 894; purified HPGD, NADH fluorescence kinetic, PGE2 substrate; P15428; Potency, µM, hits mostly inhibitors
Target sequence (P15428 whole entry, looked up): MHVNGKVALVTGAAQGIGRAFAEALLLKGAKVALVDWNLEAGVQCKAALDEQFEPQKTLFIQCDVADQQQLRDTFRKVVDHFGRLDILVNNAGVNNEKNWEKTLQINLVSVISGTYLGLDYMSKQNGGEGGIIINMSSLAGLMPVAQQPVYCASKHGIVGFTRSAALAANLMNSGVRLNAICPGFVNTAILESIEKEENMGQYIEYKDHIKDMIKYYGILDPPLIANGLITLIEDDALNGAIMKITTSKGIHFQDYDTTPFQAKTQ
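20 nM HPGD preincubated 15 min at room temperature with compound in 50 mM Tris-HCl pH 8, 0.01% Tween 20. Started with 1 mM NAD+ and 30 uM prostaglandin E2; NADH fluorescence (360/450 nm) read 5 times over 30-s intervals, last minus first.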
ALDH1A1 block: inhibitors of human aldehyde dehydrogenase 1A1. AID 1030. P00352. Purified ALDH1A1, NADH fluorescence, propionaldehyde substrate. Potency, µM (doses to about 75.3 µM), actives largely listed as inhibitors. 7.3% of 220,000 active
HttQ103 aggreg: mutant huntingtin aggregation inhibition; PC12 HttQ103-GFP aggregates, Acumen cytometry, 40 h; Potency, µM (top dose mostly 46.1 µM), hits mostly inhibitors; 1.1% of 220,000 active; active means well fitted curve in the direction sought with a large enough effect; inconclusive means small, poorly fitted or top-dose-only effect, or another doubt; inactive means no such curve, though single readings can be large; an effect the other way counts as inactive or inconclusive; further: nearly all actives have a fitted effect of over 60% in size
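Huntingtin Q103 exon 1–GFP aggregates in induced PC12 cells (100 nM tebufenozide) were quantified by cytometry from lysates, with compounds dosed in titration.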
HTT cytoprotect: Huntington cell model cytoprotection by ATP luminescence; PC12 HTT-Q103 induced, cytoprotection, ATP luminescence, 40 h; Potency, µM (titrated, usually from 56.4 µM), actives largely listed as activators; 0.14% of 230,000 active; active means well fitted curve in the direction sought with a large enough effect; inconclusive means small, poorly fitted or top-dose-only effect, or another doubt; inactive means no such curve, though single readings can be large; an effect the other way counts as inactive or inconclusive; further: nearly all actives have a fitted effect of over 45% in size
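Compounds added alongside 100 nM tebufenozide, which induces toxic Q103 huntingtin exon 1-GFP in stable PC12 cells; surviving cells quantified by luminescent ATP measurement. Medium: phenol red-free DMEM, 5% equine and 5% calf serum.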
GoLoco inh red: blocks human Gai1 binding to RGS12 GoLoco peptide, red readout; P63096; Gai1:RGS12 GoLoco peptide FP, rhodamine, 10 min; Potency, µM (doses to about 61.6 µM), actives largely listed as inhibitors; 0.44% of 230,000 active; AID 880; active means well fitted inhibition curve with a large enough effect, not every such curve was filed as active; inactive means no such curve, though single readings can be large or run the other way; further: nearly all actives have a fitted effect of over 30% in size
Large screens that a line does not name were inactive. Most compounds without a hit are left out; they make up all but 11% or so of the library. Unless noted, the call rests on the fitted dose curve; in most records, active means well fitted inhibition curve with a large enough effect (not every such curve was filed as active); inconclusive means small, poorly fitted or top-dose-only effect, or another doubt; inactive means no such curve, though single readings can be large or run the other way.

S=C(Nc1ccc2c(c1)OCO2)Nc1ccc2c(c1)OCO2	ALDH1A1 block inconclusive
CN(C(=O)COc1ccc(C(C)(C)C)cc1)C1CCS(=O)(=O)C1 (centres undefined)	PNC inhibitor -120
COC(=O)C1C2CC3c4[nH]c5cc(OC)ccc5c4CCN3CC2CC(OC)C1OC (centres undefined)	none (no result: PNC inhibitor, HPGD block, ALDH1A1 block, GoLoco inh red)
CSc1nc(-c2ccco2)nn1C(=O)c1ccccc1	HPGD block 14.1µM
CC(C)=CCC/C(C)=C/CO/N=C1/[C@H]2O[C@@H]2[C@@H](O)[C@H]2[C@H]1CCn1c(=O)n(C)c(=O)n12	none (no result: PNC inhibitor, HPGD block, HttQ103 aggreg, GoLoco inh red)
N=C1/C(=C/c2cccn2Cc2ccc(F)cc2)C(=O)N=C2SC=CN12	HttQ103 aggreg 0.014µM (no result: PNC inhibitor, HPGD block)
COc1ncc2nc(-c3cccs3)c(=O)n(Cc3ccc(F)cc3)c2n1	ALDH1A1 block inconclusive (no result: PNC inhibitor, HPGD block, HttQ103 aggreg)
C[C@H](NS(=O)(=O)c1ccccc1)C(=O)OCC(=O)NC(=O)Nc1ccc2c(c1)OCCO2	ALDH1A1 block 14µM
CCCN1CCN(CCCNC(=O)c2cc3c(=O)[nH]c4ccccc4c3s2)CC1	ALDH1A1 block inconclusive (no result: PNC inhibitor, HPGD block)
COC(=O)CNC(=O)CCc1nnc(C2(c3ccc(Cl)cc3)CCC2)o1	ALDH1A1 block 8.9µM (no result: PNC inhibitor, HPGD block)
O=C(C1CCC1)N1CCN(Cc2ccccc2)CC1	none
CC1=NOC(=O)/C1=C/c1ccc2c(c1)OCO2	ALDH1A1 block inconclusive (no result: PNC inhibitor, HPGD block)
O[Si@](CCCN1CCCCC1)(c1ccc(F)cc1)C1CCCCC1	none (no result: PNC inhibitor, HPGD block, ALDH1A1 block, HttQ103 aggreg, GoLoco inh red)
Fc1cccc(Cc2noc(CN3CCCCC3CCc3ccccn3)n2)c1 (centres undefined)	none (no result: PNC inhibitor, HPGD block)
CC(C)Cn1c(N)c(C(=O)COC(=O)C2=COCCO2)c(=O)n(C)c1=O	none
COc1cccc(-n2c(N)c(-c3nc4ccccc4[nH]3)sc2=S)c1	ALDH1A1 block 28µM (no result: PNC inhibitor, HPGD block)
Cc1onc(-c2ccccc2)c1C(=O)N1CCCSC1=Nc1ccccc1	ALDH1A1 block 11µM, HttQ103 aggreg inconclusive
CC(C)(C)c1ccc(C(=O)NCCCN2CCN(CCCNC(=O)c3ccc(C(C)(C)C)cc3)CC2)cc1	ALDH1A1 block inconclusive, HttQ103 aggreg 7.1µM
CCOc1ccccc1C(=O)N[C@H](C(=O)Nc1cc(S(=O)(=O)N(C)C)ccc1OC)C(C)C	ALDH1A1 block 10µM (no result: PNC inhibitor, HPGD block)
COc1ccc(CC[N@+]2(C)COc3cc4oc(=O)cc(C)c4cc3C2)cc1OC	none (no result: PNC inhibitor, HttQ103 aggreg)
O=C(COC(=O)Cn1cnc2ccccc21)Nc1ccc2c(c1)C(=O)c1ccccc1C2=O	ALDH1A1 block 0.63µM
CCCOc1ccc(-c2nn(-c3ccccc3)cc2/C=C2\SC(N)=NC2=O)cc1	HPGD block inconclusive
COC(=O)c1cc(C(=O)OC)cc(N2C(=O)CC(NNC(=O)c3ccccc3Br)C2=O)c1 (centres undefined)	none
COc1ccc(CC(=O)Nc2ccc(S(=O)(=O)NCC3CCCO3)cc2)cc1 (centres undefined)	HPGD block 22µM, ALDH1A1 block 10µM, HttQ103 aggreg inconclusive
Cc1cccc(N2C(N)=NC(N)=NC23CCCCC3)c1	PNC inhibitor inconclusive
COc1ccc(-c2nn(-c3ccccc3)cc2C(=O)NC(=S)Nc2cc(Cl)ccc2Cl)cc1	none (no result: PNC inhibitor, HPGD block, ALDH1A1 block)
CC1(C)CC(=O)C2=C(C1)c1c(ccc3ccccc13)NC2c1cc([N+](=O)[O-])cc([N+](=O)[O-])c1O (centres undefined)	ALDH1A1 block 11µM (no result: PNC inhibitor, HPGD block)
CCOCCCNC(=O)C(c1ccc(C)cc1)N(Cc1cccs1)C(=O)c1ccccc1O (centres undefined)	ALDH1A1 block 16µM (no result: PNC inhibitor, HPGD block)
Cc1ccc(N2C(=O)CC(N(CCc3ccccc3)C(=S)Nc3ccc(N(C)C)cc3)C2=O)cc1 (centres undefined)	ALDH1A1 block 28µM
O=C(CSc1ccccc1)NCCSCc1ccccc1	PNC inhibitor inconclusive
CC1CCN(C(=O)CSc2nnc(Cc3cccn3C)n2CCc2ccccc2)CC1	PNC inhibitor -95, ALDH1A1 block inconclusive
CCCN(CCC)C(=O)CCSCCC(=O)N(CCC)CCC	PNC inhibitor inconclusive, HPGD block inconclusive, ALDH1A1 block inconclusive
CCOC(=O)N/N=C(/C)c1ccc(N2C(=O)C3CCCCC3C2=O)cc1 (centres undefined)	none (no result: PNC inhibitor, HPGD block)
Cc1ccc(OCCCC(=O)NC(C)c2ccccc2)cc1 (centres undefined)	PNC inhibitor inconclusive, HPGD block inconclusive, ALDH1A1 block inconclusive
O=C(Cn1cnc2ccccc21)OCC(=O)N1CCc2ccccc2C1	ALDH1A1 block 28µM
NNc1nc(-c2ccccc2)cc(-c2ccccc2O)n1	PNC inhibitor -106
CC(=O)c1ccc(NCCC(=O)c2ccccc2)cc1	ALDH1A1 block 6.31µM (no result: PNC inhibitor, HPGD block)
Cn1nc(CC(=O)Nc2ncc(Br)s2)c2ccccc2c1=O	PNC inhibitor -119
O=C(NC1CCCCCCC1)C1CCC(CNc2c(N3CCCC3)c(=O)c2=O)CC1 (centres undefined)	PNC inhibitor -119.3, HPGD block 3.98µM, ALDH1A1 block inconclusive
